# Screens as filed in PubChem BioAssay.
# USP30 block: inhibitors of human USP30 deubiquitinase. Q70CQ3. purified USP30, Ub-rhodamine cleavage fluorescence. inhibition, % at 25 µM. 47,000 compounds, 5.3% hits. AID 1645860
# USP28 block: inhibitors of human USP28 deubiquitinase; Q96RU2; purified USP28, Ub-rhodamine cleavage fluorescence, 30 min; inhibition, % at 25 µM; 47,000 compounds, 3% hits; AID 1645857
# USP17 inh: blocks human USP17 ubiquitin-rhodamine cleavage; A8MUK1; purified USP17, Ub-rhodamine cleavage fluorescence, 3 h; inhibition, % at 50 µM; 47,000 compounds, 6.5% hits; AID 1645855
# Target sequence (A8MUK1 whole entry, looked up): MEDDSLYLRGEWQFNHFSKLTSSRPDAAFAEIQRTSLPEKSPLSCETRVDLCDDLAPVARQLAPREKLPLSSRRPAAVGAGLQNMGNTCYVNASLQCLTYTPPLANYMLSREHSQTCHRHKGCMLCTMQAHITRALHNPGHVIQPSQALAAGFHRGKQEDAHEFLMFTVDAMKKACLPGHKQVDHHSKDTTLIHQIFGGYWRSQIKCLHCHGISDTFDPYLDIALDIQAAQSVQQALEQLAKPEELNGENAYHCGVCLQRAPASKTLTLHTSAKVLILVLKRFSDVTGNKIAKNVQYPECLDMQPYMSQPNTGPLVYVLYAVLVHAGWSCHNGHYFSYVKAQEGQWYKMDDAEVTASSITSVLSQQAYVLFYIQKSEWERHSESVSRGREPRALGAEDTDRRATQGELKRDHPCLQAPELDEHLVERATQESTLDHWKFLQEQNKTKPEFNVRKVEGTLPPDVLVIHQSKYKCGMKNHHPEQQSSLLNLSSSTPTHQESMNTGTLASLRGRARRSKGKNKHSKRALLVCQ
# Hits are given with their value; 0 = inactive; - = no result given. A selection: hits, their analogues and other compounds. The true share with any hit is near 11%. No stated cut-off is given here; in the data, active means inhibition above about 30%; inactive means the rest.
SMILES,USP30 block,USP28 block,USP17 inh
O=C(c1nc(-c2cccc3[nH]ccc23)no1)N1CCCC1,48,0,41
COc1ccc(-c2nc3n(n2)C(CC(=O)Nc2cccc4ccccc24)C(=O)N3)cc1 (stereo unspecified),52,0,0
COc1ccc(-n2c(C)c(C)n3c4c(=O)[nH]c(=O)n(C)c4nc23)c(OC)c1,0,0,0
Cc1ccc(C(=O)N2CCN(c3ncnc4c3CCC4)CC2)s1,0,0,0
CCn1c(=O)c2sccc2n2c(CCC(=O)NC3CCCCCC3)nnc12,0,0,0
Cc1c(Cc2ccccc2)c(=O)oc2cc3occ(-c4ccc5ccccc5c4)c3cc12,0,0,32
COc1cc(OC)c(NC(=O)Cn2c(=O)n(Cc3ccccc3Cl)c(=O)c3cc(OC)c(OC)cc32)cc1Cl,60.5,36.2,0
COc1ccc(/C=C/C(=O)Nc2nc3n(n2)C(c2ccccc2)CC(=O)N3)cc1 (stereo unspecified),30.9,0,0
c1ccc(CSc2ccc3nnc(-c4ccccn4)n3n2)nc1,0,0,0
O=C(Nc1cccnc1)C1Cn2ccnc2C2(CCN(c3ncccn3)CC2)O1 (stereo unspecified),0,0,0
CN(C)C(=O)CN1[C@H]2CCN(C(=O)CC3CC3)CC[C@@H]2Oc2ccccc2S1(=O)=O,0,0,0
CCOc1cc2c(cc1OCC)C(c1ccc(OC)cc1)N(c1ccc(OC)c(Cl)c1)C(=O)C2 (stereo unspecified),0,0,0
COc1ccc(-c2nnc(NC(=O)CSc3ccc(C)cc3)o2)cc1,0,0,0
Cc1cc(O)c(C)c(O)c1C=O,0,0,0
CCC(C)c1ccc(-c2csc(Cn3c(CN4CCN(C)CC4)nc4ccccc4c3=O)n2)cc1 (stereo unspecified),0,0,58
CCc1ccccc1NC(=O)c1cc(-c2ccccc2)c(N2CCOCC2)s1,0,0,0
CCOC(=O)c1cccc(NC(=O)Nc2cccn3nc(C)nc23)c1,0,83,0
CC(=O)N1CCN(C(=O)c2ccc(Cl)cc2)CC2(CC(=O)N(C)C2)C1 (stereo unspecified),0,0,0
Cc1sc(NC(=O)CN2CCCC2)nc1-c1ccc2c(c1)CCN2S(=O)(=O)c1ccccc1,0,0,39.3
O=C(NCCc1ccccc1)c1nc(N2CCOCC2)c2ccccc2n1,0,0,0
CCc1cccc(C)c1NC(=O)CSc1nnc(COc2ccccc2)n1CC,0,0,0
c1ccc(Cc2nnc(N3CCOCC3)c3ccccc23)cc1,0,34,0
Cn1c(CN2CCOCC2)nnc1SCC(=O)Nc1ccc(F)cc1,0,0,0
Cc1nn(-c2ccccc2)c2c1C(c1ccco1)c1c(ncn3nc(CO/N=C/c4ccccc4Cl)nc13)O2 (stereo unspecified),0,0,0
CCOc1cc2[nH]c(=O)n(CCCC(=O)NCc3ccco3)c(=O)c2cc1OCC,0,0,33.3
SMILES,USP30 block,USP28 block,USP17 inh
O=C(COc1ccccc1)Nc1cnc(-c2cccnc2)nc1,0,0,0
COc1ccccc1Nc1cc(C)c2ccccc2n1,0,0,0
O=C(c1cc(C2CC2)[nH]n1)N1CCC(C2Nc3ccccc3S(=O)(=O)N2)CC1 (stereo unspecified),0,0,0
Cc1nc2n(n1)CCN(C(=O)c1cc(C(C)(C)C)n(C)n1)C2,0,0,0
Cc1ccc(S(=O)(=O)N(C)Cc2cc3cc(C)ccc3[nH]c2=O)cc1,-,-,57
CC1=C(c2ccc(F)cc2)S(=O)(=O)N=C1N1CCC(NC(=O)C2CCOC2)CC1 (stereo unspecified),0,0,0
COc1ccccc1NC(=O)c1oc2ccccc2c1NC(=O)c1ccccc1Cl,0,0,0
CCOC(=O)Cc1cc(=O)n2[nH]c(-c3ccc(C)cc3)cc2n1,0,0,31
O=C(c1ccc(-c2ccccc2F)o1)N1CCN(CC2CCCO2)CC1 (stereo unspecified),0,0,0
O=C(Nc1ccccc1)c1ccnc(Nc2ccc(F)cc2)c1,0,0,30
COc1ccccc1Cc1cccc(C2CCN(Cc3ccncc3)CC2)n1,0,0,0
O=c1c2cnc3nc(C(F)(F)F)nn3c2ccn1Cc1ccccn1,0,0,0
CC(Oc1ccccc1)c1nc2ccccc2n1CC(=O)N1CCc2ccccc21 (stereo unspecified),0,0,0
O=C1OC[C@@H]2CCN(Cc3ccncc3)C[C@H]2N1Cc1ccccc1,0,0,0
Cc1ccccc1NC(=O)NC1(c2nc(C3CC3)no2)CCCCC1,0,0,0
Nc1ncnc(N2CC(=O)N(CCc3ccccc3)C(=O)C2)c1[N+](=O)[O-],0,0,0
COc1cc2[nH]c(=O)n(Cc3ccc(C(=O)NCc4ccco4)cc3)c(=O)c2cc1OC,0,0,0
CCNC(=O)N1CCC2(C1)c1ccccc1S(=O)(=O)N2Cc1ccc(F)cc1 (stereo unspecified),0,0,0
c1ccc(CNc2nn3c(-c4ccncc4)cnc3s2)cc1,0,0,51
CC(C)Cn1c(=O)c2sccc2n2c(CCC(=O)NCCc3ccccc3)nnc12,0,0,0
O=C(c1cccs1)N1CCC(Nc2ncnc3c2CCC3)CC1,0,0,0
Cc1ccc(C(C)C(=O)N2CCc3nc4ccccc4c(=O)n3CC2)cc1 (stereo unspecified),30,0,0
CCCN(Cc1ccc(F)cc1)Cc1cc(=O)c2cc(Cl)ccc2[nH]1,0,0,0
Cc1c(C(=O)NCC2CCCO2)nnn1-c1ccc2noc(-c3ccc(Cl)cc3)c2c1 (stereo unspecified),0,0,0
CC(C)CN1C[C@@H]2C(=O)N(C)C3(CCN(C(=O)c4ccccc4)CC3)[C@@H]2C1,0,0,0
SMILES,USP30 block,USP28 block,USP17 inh
Cc1ccc(OCc2nc3ccccc3n2C(C)c2ccccc2)cc1 (stereo unspecified),34,0,0
CC(=O)c1ccc(OCc2csc(-c3ccc(F)cc3)n2)cc1,37.4,30.4,43.5
O=C(Nc1ccc(S(=O)(=O)NC2=NCCCCC2)cc1)c1ccccc1,0,0,0
COc1ccc(C2/C(=C(\O)c3ccccc3)C(=O)C(=O)N2c2cccc(C(F)(F)F)c2)cc1 (stereo unspecified),33,0,-
CCc1ccc(NC(=O)C(C)c2c(C)n[nH]c2C)cc1 (stereo unspecified),0,0,-
Cc1ccc(NC(=O)C2CCN(c3cncnc3N3CCCC3)CC2)cc1,0,90,0
Cc1cc(C)c(S(=O)(=O)NCc2ccc3[nH]c4c(c3c2)CCCC4)c(C)c1,0,0,0
Fc1ccc(CN2CCC[C@@H]2Cn2nnc(-c3ccncc3)n2)cc1,0,0,0
O=C(Nc1ccc(Cl)cc1F)C(Cc1c[nH]c2ccccc12)N1CCS(=O)(=O)CC1 (stereo unspecified),0,0,0
CCCc1cc(Nc2ccc(C(=O)N3CCOCC3)cc2)n2nc(-c3cccnc3)nc2n1,0,0,0
Cc1cccc(NC(=O)CCc2nc3ccccc3n2-c2ccccc2)c1C,0,0,0
